Compounds with a hit are over-represented: about 1.7% of the library has one in this group of screens.
p53ts 39C kill: kills p53ts cells at the nonpermissive temperature. H1299-p53A138V viability at 39C, ATP luminescence, 24 h. 130,000 tested, 1.5% active. Potency, µM (titrated, usually from 46.1 µM), actives largely listed as cytotoxic; also: nearly all actives have a fitted effect of over 55% in size
Imprint erasure: induces erasure of genomic imprints in mouse ES cells; mouse ES Peg3-LacZ reporter, beta-gal luminescence, 40 h; Potency, µM (series often up to 60.7 µM), most hits filed as activators; 110,000 tested, 0.02% active; AID 1948
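Each well holds 300 Peg3LacZ-Neo (maternal) female ES cells incubated 40 h at 37C, 5% CO2. LacZ is measured by BetaGlo luminescence, with AC50 and maximum efficacy derived from dose-response curves.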
IkB sig inh: inhibitors of IkB signaling in ABC-DLBCL cells; ABC-DLBCL IkBa-CBG/CBR dual luciferase ratio, 4 h; response scale: scaled: untreated 0%, proteasome inhibitor 100%; Potency, µM (series often up to 57.1 µM); 110,000 tested, 0.04% active; active = well fitted curve in the direction sought with a large enough effect in the signal ratio, not every such curve was filed as active; inconclusive = small, poorly fitted or top-dose-only effect, or a change in a side signal; the % refers to the signal ratio;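 also: the direction sought is a rising ratio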
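In this assay, an IκBα–CBG68 fusion accumulates when IKK-driven degradation is blocked; native CBR normalizes for cell number. OCI-Ly3 cells were treated 4 h with compound and doxycycline, then green and red light read after Chroma-Glo addition.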
p53ts 32C kill: cytotoxicity in p53ts cells at permissive temperature. H1299-p53A138V at 32C, ATP luminescence viability, 24 h. Potency, µM (doses to about 46.1 µM), actives largely listed as cytotoxic. 130,000 tested, 0.93% active; also: nearly all actives have a fitted effect of over 55% in size
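Viability by ATPlite luminescence after 24 h compound treatment (up to 46 uM) at the permissive 32C. Cells are H1299 carrying p53 A138V. Scale runs from DMSO basal to 100 uM tamoxifen as full kill; AC50 from Hill fits.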
Large screens that a line does not name were inactive; ! = not active in a repeat. Unless noted, calls follow the shape of the dose curve; as a rule, active = well fitted curve in the direction sought with a large enough effect; inconclusive = small, poorly fitted or top-dose-only effect, or another doubt; inactive = no such curve, though single readings can be large; an effect the other way counts as inactive or inconclusive.

Cc1ccc(CNC(=O)CN2C(=O)C3(SCC(=O)N3c3cc(C)cc(C)c3)c3ccccc32)cc1 (centres undefined)	IkB sig inh inconclusive
CC(=O)c1ccc(NC(=O)c2ccn[nH]2)cc1	p53ts 39C kill 10µM, p53ts 32C kill 13µM
Cn1c(=O)n2n(c1=O)[C@H]1[C@H](O)[C@H]3O[C@@H]3/C(=N/OC[C@@H](O)COCc3ccco3)[C@@H]1CC2	none (no result: Imprint erasure, IkB sig inh)
O=C(O)C(S)[C@@H](S)C(=O)O (some centres undefined)	none (no result: IkB sig inh)
Cc1cc(C)nc(Nc2ccc(N3CCOCC3)cc2)n1	p53ts 39C kill inconclusive, p53ts 32C kill 13µM
CN(C)c1ccc(/C=C/c2noc(-c3ccccc3O)n2)cc1	IkB sig inh inconclusive
CCCCCCc1ccc(-c2ncc(N)cn2)cc1	none
COc1ccccc1CNC(=O)CSC1=Nc2ccccc2N=C(c2ccc(F)cc2)C1	IkB sig inh inconclusive
CCN(c1cccc(C)c1)S(=O)(=O)c1ccc(O)c(C(=O)O)c1	none (no result: Imprint erasure, IkB sig inh)
COC(=O)c1nn(-c2ccc(-c3ccccc3)cc2)cc1O	p53ts 39C kill inconclusive, IkB sig inh inconclusive, p53ts 32C kill 7.9µM
COc1ccc2nc(Nc3nc(C)c(CCC(C)C)c(=O)[nH]3)nc(C)c2c1	none
CN(C)CN1CSC(=S)N(CN(C)C)C1	none
Cc1[nH]n2c(=O)cc(C(C)C)nc2c1-c1ccccc1	p53ts 39C kill 12.6µM
CCOC(=O)Cn1nc(C)c(NC(=O)COc2ccc(Cl)cc2C)c1C	IkB sig inh inconclusive
CCCCC(CC)CNC(=O)CCCCCn1c(=O)[nH]c2ccsc2c1=O (centres undefined)	IkB sig inh inconclusive
Cc1ccc(-n2c3c(c(=O)[nH]c2=O)C(NC(=O)c2ccccc2F)(C(F)(F)F)C(=O)N3)cc1C (centres undefined)	none
COc1ccc(NC(=O)Nc2ccccc2OCc2cc(=O)n3ccccc3n2)c(OC)c1	p53ts 39C kill 16µM, p53ts 32C kill inconclusive
NNC(=O)c1ccc[n+](CCc2ccccc2)c1	none
COc1ccc(CNc2nc3c(-c4cccc(F)c4)nnn3c3ccccc23)cc1	p53ts 39C kill 12.6µM, p53ts 32C kill inconclusive
C(=C\c1ccccc1)/CN1CCN(c2ncnc3c2oc2ccccc23)CC1	p53ts 39C kill 13µM, IkB sig inh inconclusive, p53ts 32C kill 10µM
CCc1c(C)c2ccc(O)c(CN3CCN(c4ccc(OC)cc4)CC3)c2oc1=O	p53ts 39C kill 7.94µM, p53ts 32C kill inconclusive
COc1cccc(-c2nnc(-c3ccc(C)o3)o2)c1	p53ts 39C kill 11.2µM, p53ts 32C kill 12.6µM (no result: Imprint erasure, IkB sig inh)
O=C(O)c1ccc2nc(-c3cc4cc(Cl)ccc4oc3=O)[nH]c2c1	IkB sig inh inconclusive
Cc1ccccc1NC(=O)Cn1c(=O)n(CCCCCC(=O)NCc2ccccc2Cl)c(=O)c2sccc21	none
Cc1ccc(NS(=O)(=O)c2ccc3oc(=O)c4ncn(C)c4c3c2)cc1C	p53ts 39C kill inconclusive, IkB sig inh inconclusive, p53ts 32C kill inconclusive
C[C@H]1[C@H](C)CC[C@]2(C(=O)O)CC[C@]3(C)C(=CC[C@H]4[C@]3(C)C[C@@H](O)C3[C@](C)(CO)[C@H](O)[C@@H](O)C[C@]34C)[C@H]12 (some centres undefined)	none (no result: p53ts 39C kill, IkB sig inh, p53ts 32C kill)
CCc1ccc(NC(=O)CSc2nnc3[nH]c(=O)cc(-c4ccccc4)n23)cc1	p53ts 39C kill 6.3µM
CCCCOCCOCCSC#N	none
COc1cc(NS(=O)(=O)c2ccc(C)cc2)c2ncccc2c1	IkB sig inh 1.3µM
Cc1c(/C=N\NC(=O)C2COc3ccccc3O2)c2ccccc2n1C (centres undefined)	none (no result: Imprint erasure, IkB sig inh, p53ts 32C kill)
Cc1ccc(C(=O)Nc2ccc3c(c2)CCC3)o1	p53ts 39C kill inconclusive, p53ts 32C kill 12.6µM (no result: Imprint erasure, IkB sig inh)
CCCN(C(=O)Cn1cnc2sc(C)c(S(=O)(=O)N3CCN(c4ncccn4)CC3)c2c1=O)c1cccc(C)c1	none
CCOc1ccc(-c2c(C)nn3c(C)c(C(=O)NCCc4ccccc4)cnc23)cc1OCC	none
COc1cccc(CC(=O)Nc2ccc(-c3nc4ccccc4s3)cc2Cl)c1	none
CC(CNC(=O)c1ccc2c(c1)nc1n2CCCCC1)c1ccccc1 (centres undefined)	p53ts 39C kill 12.6µM, IkB sig inh inconclusive, p53ts 32C kill inconclusive
CC1(C)C(=O)NC2=C1C(=O)C(=O)c1ccccc12	p53ts 39C kill 1µM, IkB sig inh inconclusive, p53ts 32C kill 1.26µM
CNC1=C(Br)C(=O)c2ccncc2C1=O	p53ts 39C kill 2µM, p53ts 32C kill 0.79µM (no result: IkB sig inh)
Cc1ccnc(NC(=O)CCC2CCCCC2)c1	p53ts 39C kill 13µM, IkB sig inh inconclusive, p53ts 32C kill 13µM
Cc1ccc(C(=O)NCCc2csc(-c3cccc(F)c3)n2)cc1C	IkB sig inh inconclusive
CSCCNC(=O)c1ccc(C(C)(C)C)cc1	p53ts 39C kill inconclusive, p53ts 32C kill 10µM
COc1cc(/C=C/c2nc3cc(Cl)ccc3c(=O)n2-c2cccc(C(F)(F)F)c2)cc(OC)c1OC	none
Cc1ccc2nc(-c3ccc(N4CCOCC4)cc3)c(Nc3ccccc3C)n2c1	p53ts 39C kill inconclusive, IkB sig inh inconclusive, p53ts 32C kill 12.6µM
Cc1ccccc1-c1ccc2ncnc(NCCN3CCOCC3)c2c1	none
Fc1ccc(Cc2cn3cc(-c4ccc(F)cc4)nc3s2)cc1	p53ts 39C kill 7.94µM, IkB sig inh inconclusive, p53ts 32C kill inconclusive
COc1ccc(-c2cc(C(=O)NCCc3ccccc3)c3c(-c4ccccc4)[nH]nc3n2)cc1OC	p53ts 39C kill 13µM, p53ts 32C kill inconclusive
CC(C)=CCC/C(C)=C/CO/N=C1/C[C@@H](O)[C@@H](O)[C@@H]2[C@H]3C(=O)N(c4ccc(F)cc4F)C(=O)[C@@H]3CC[C@@H]12	none (no result: Imprint erasure, IkB sig inh)
COc1ccc(OC)c2[nH]c(=O)c(CCNC(=O)c3cc4ccccc4o3)cc12	p53ts 39C kill inconclusive, IkB sig inh inconclusive, p53ts 32C kill 12.6µM
CCCCCCCCCCCCC(=O)N1CCCC[C@H]1CNC(=O)[C@@H](N)CCCCN	p53ts 39C kill 32µM
O=C1c2ccccc2NC(c2ccc3c(c2)OCO3)N1O (centres undefined)	p53ts 32C kill inconclusive
CC(C)(C)c1ccc(C(=O)Nc2cnccn2)cc1	p53ts 39C kill 5.01µM, p53ts 32C kill 5.01µM
Cc1cc(C)cc(C(=O)Nc2nnc(SCC(=O)N3CCCc4ccccc43)s2)c1	none (no result: Imprint erasure, IkB sig inh, p53ts 32C kill)
Cc1ccc(-n2nc(C)c(C(=O)NCCCN3CCN(c4ccccc4F)CC3)c2-n2cccc2)cc1	p53ts 39C kill 12.6µM, IkB sig inh inconclusive
CC(=O)Nc1ccc(NC(=O)c2csnn2)cc1	none
CC1(C)CC(=O)C2=C(C1)OC1=C(C(=O)CC(C)(C)C1)C2c1ccc(O)cc1O	IkB sig inh inconclusive, p53ts 32C kill 25.1µM
CCc1ccccc1OC[C@@H](O)CN[C@H]1CCCc2ccccc21	p53ts 39C kill 20µM, IkB sig inh inconclusive, p53ts 32C kill 32µM
CC(C)CNC(=O)NC1C(NC(=O)NCC(C)C)N(C)C(=O)N1C (centres undefined)	p53ts 39C kill 6.3µM, IkB sig inh inconclusive, p53ts 32C kill 5µM
C/C(=C\CNc1ncnc2c1ncn2[C@@H]1O[C@H](CO)[C@@H](O)[C@H]1O)CO	none (no result: p53ts 39C kill, IkB sig inh, p53ts 32C kill)
Cc1cc(OCCCn2c(CCNC(=O)C3CCCCC3)nc3ccccc32)ccc1Cl	p53ts 39C kill 12.6µM, IkB sig inh inconclusive, p53ts 32C kill inconclusive
COc1ccc(C(=O)Nc2ccc3oc(-c4cc(Cl)ccc4Cl)nc3c2)cc1Br	p53ts 39C kill 10µM, IkB sig inh inconclusive, p53ts 32C kill inconclusive

Bioassay records: PubChem BioAssay, National Center for Advancing Translational Sciences (NCATS)
